Source: PubChem BioAssay (Tox21)
Several values for one entry are separate records, joined by “and”; a condition that tells them apart may be missing. Identical values can stand only once. Results filed as inconclusive are left out. A call without a number means that no potency is given here. Some compounds were tested as several samples or in several runs, with calls that do not always agree. Activity calls are given as the source filed them. Unless noted, calls follow the shape of the dose curve; as a rule, active = well fitted curve in the direction sought with a large enough effect in the repeat runs; inconclusive = weak or mixed curves; inactive = no such curve, though single readings can be large; an effect the other way counts as inactive or inconclusive.

Columns and labels:
[1] = qHTS assay to identify small molecule agonists of the RXR signaling pathway - cell viability counter screen (AID 1159529); also: nearly all actives have a fitted effect of over 50% in size
Method in brief: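 Cell viability is measured by CellTiter-Glo luminescence, 30 min at room temperature, in wells already read for beta-lactamase. Engineered HEK 293T cells (RXR-alpha-UAS-bla) are dosed 16 hr at 37 C. Tetraoctyl ammonium bromide serves as positive control.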

[2] = qHTS assay to identify small molecule antagonists of the retinoid acid receptor (RAR) signaling pathway - cell viability counter screen (AID 1159551); also: nearly all actives have a fitted effect of over 35% in size
Method in brief: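 C3RL4 RARE-luciferase line; cpds + retinol 1 uM final, 6 h, 37 C/5% CO2; CellTiter-Glo ATP luminescence, 30 min RT.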

[3] = target: Luciferin 4-monooxygenase (Photinus pyralis) (UniProt P08659); assay: qHTS assay to identify small molecule inhibitors of firefly luciferase (AID 1224835); also: nearly all actives have a fitted effect of over 25% in size
Method in brief: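 Biochemical qHTS: compounds run as interplate titrations against purified firefly enzyme, with D-luciferin and ATP each at its KM concentration. Light output recorded by CCD imaging.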

[4] = qHTS assay to identify small molecule antagonists of the constitutive androstane receptor (CAR) signaling pathway - cell viability counter screen (AID 1224837); also: nearly all actives have a fitted effect of over 45% in size
Method in brief: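 Read-out: CellTiter-Fluor fluorescence after 23 hr at 37 C/5% CO2. Cells: HepG2 double-stable for hCAR and CYP2B6-2.2kb. Compounds tested at 15 concentrations in the presence of CITCO, final concentration 50 nM.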

[5] = qHTS assay to identify small molecule antagonists of the estrogen related receptor signaling pathway with the pleiotropic PPARgamma coactivator (PGC) from Tox21 10K library - cell viability counter screen (AID 1224840; active = well fitted cell-killing curve with a large enough effect in the repeat runs, not every such curve was filed as active; also: nearly all actives have a fitted effect of over 40% in size)
Method in brief: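 Fluorescence read-out of CellTiter-Fluor viability reagent, added after cells had been exposed to compound in DMSO for 17.5 h at 37 C; 30 min development at 37 C/5% CO2. Cells: PGC/ERR line, 2,000/well.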

[6] = qHTS assay to identify small molecule agonists of the estrogen related receptor signaling pathway with the pleiotropic PPARgamma coactivator (PGC) from Tox21 10K library (AID 1224842); also: nearly all actives have a fitted effect of over 15% in size
Method in brief: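 PGC/ERR reporter cell line, 2,000 cells per well, incubated 6 h at 37 C before 23 nL compound in DMSO was added. After 18 h at 37 C, One-Glo luminescence read following 30 min at room temperature.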

[7] = target: Nuclear receptor subfamily 1 group I member 3 (Homo sapiens) (UniProt Q14994); assay: qHTS assay to identify small molecule antagonists of the constitutive androstane receptor (CAR) signaling pathway (AID 1224838);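 also: HepG2 cells stably expressing hCAR with CYP2B6 luciferase reporter stimulated by CITCO; nearly all actives have a fitted effect of over 40% in size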
Method in brief: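 Read-out: ONE-Glo luciferase luminescence after 30 min at room temperature. HepG2-CYP2B6-hCAR double-stable cells, compounds in 15-point titration plus 50 nM CITCO final, 24 h at 37 C/5% CO2.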

[8] = target: Nuclear receptor subfamily 1 group I member 3 (Homo sapiens) (UniProt Q14994); assay: qHTS assay to identify small molecule agonists of the constitutive androstane receptor (CAR) signaling pathway (AID 1224839); also: nearly all actives have a fitted effect of over 15% in size; as to activation: series mostly up to about 92 µM
Method in brief: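 A 15-concentration quantitative screen uses HepG2 cells co-transfected stably with human CAR and CYP2B6-2.2kb reporter. Treatment lasts 24 h with 0.75 uM PK11195 final present; ONE-Glo luminescence is the signal.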

[9] = target: Thyrotropin receptor (Homo sapiens) (UniProt P16473); assay: qHTS assay to identify small molecule agonists of the thyroid stimulating hormone receptor (TSHR) signaling pathway (AID 1224843; calls by dose curve; also: nearly all actives have a fitted effect of over 45% in size)
Method in brief: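 Agonist-mode screen: TSHR HEK293 cells received test chemicals for half an hour at room temperature, then HTRF cAMP detection reagents for one hour prior to fluorescence measurement. Each chemical ran as a 15-concentration series, triplicated.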

[10] = qHTS assay to identify small molecule antagonists of the estrogen related receptor (ERR) signaling pathway from Tox21 library - cell viability counter screen (AID 1224834); also: nearly all actives have a fitted effect of over 30% in size
Method in brief: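 Multiplexed viability counter screen in ERR cells: 17.5 h compound exposure at 37 C, CellTiter-Fluor added, 30 min at 37 C/5% CO2, fluorescence read.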

[11] = qHTS assay to identify small molecule agonists of the constitutive androstane receptor (CAR) signaling pathway - cell viability counter screen (AID 1224836); also: nearly all actives have a fitted effect of over 45% in size
Method in brief: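 Counter screen multiplexed with the CAR reporter readout: HepG2 cells co-transfected with hCAR and the CYP2B6-2.2kb construct receive a 15-concentration compound series and 0.75 uM PK11195 (final), then CellTiter-Fluor fluorescence is read after 23 h.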

[12] = qHTS assay to identify small molecule antagonists of the retinoic acid receptor (RAR) signaling pathway (AID 1159552; also: nearly all actives have a fitted effect of over 50% in size)
Method in brief: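 Quantitative HTS in C3RL4 RARE-luciferase reporter cells. Compounds were added with 1 uM (final) retinol; luminescence was read after 6 hr.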

[13] = qHTS assay to identify small molecule agonists of the retinoic acid receptor (RAR) signaling pathway (AID 1159553)
Method in brief: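 RARE-luc C3RL4 cells; overnight attachment 37 C/5% CO2; compound (DMSO) 6 hr; luciferase reagent, 30 min RT; luminescence read-out.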

[14] = qHTS assay to identify small molecule antagonists of the estrogen related receptor signaling pathway with the pleiotropic PPARgamma coactivator (PGC) from Tox21 10K library (AID 1224841; call rule not given here; also: actives are mostly falling curves and most rising ones were filed inactive; nearly all actives have a fitted effect of over 50% in size)
Method in brief: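 Luminescence read-out (One-Glo luciferase reagent, 30 min at room temperature) from PGC/ERR cells exposed to DMSO-dissolved test compounds for 18 h at 37 C; cells, 2,000 per well, had been preincubated 6 h before compound transfer.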
Potency is read from the fitted curve at half-maximal effect.

Luciferin 4-monooxygenase (Photinus pyralis), sequence (P08659 whole entry, looked up): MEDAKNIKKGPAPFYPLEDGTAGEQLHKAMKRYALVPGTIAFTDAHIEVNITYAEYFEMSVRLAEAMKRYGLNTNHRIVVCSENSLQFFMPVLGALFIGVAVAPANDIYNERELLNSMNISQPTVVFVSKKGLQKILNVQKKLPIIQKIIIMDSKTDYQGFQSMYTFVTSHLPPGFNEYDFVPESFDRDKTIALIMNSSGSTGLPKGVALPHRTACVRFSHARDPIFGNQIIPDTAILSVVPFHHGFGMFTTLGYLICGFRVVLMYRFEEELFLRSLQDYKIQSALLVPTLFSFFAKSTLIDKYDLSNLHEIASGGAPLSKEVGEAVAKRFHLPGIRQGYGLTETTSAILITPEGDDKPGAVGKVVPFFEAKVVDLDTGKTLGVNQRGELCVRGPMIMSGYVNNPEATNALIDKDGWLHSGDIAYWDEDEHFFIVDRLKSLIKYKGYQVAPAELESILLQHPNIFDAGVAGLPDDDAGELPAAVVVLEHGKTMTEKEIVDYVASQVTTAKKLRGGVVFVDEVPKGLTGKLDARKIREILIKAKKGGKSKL
Nuclear receptor subfamily 1 group I member 3 (Homo sapiens), sequence (Q14994 whole entry, looked up): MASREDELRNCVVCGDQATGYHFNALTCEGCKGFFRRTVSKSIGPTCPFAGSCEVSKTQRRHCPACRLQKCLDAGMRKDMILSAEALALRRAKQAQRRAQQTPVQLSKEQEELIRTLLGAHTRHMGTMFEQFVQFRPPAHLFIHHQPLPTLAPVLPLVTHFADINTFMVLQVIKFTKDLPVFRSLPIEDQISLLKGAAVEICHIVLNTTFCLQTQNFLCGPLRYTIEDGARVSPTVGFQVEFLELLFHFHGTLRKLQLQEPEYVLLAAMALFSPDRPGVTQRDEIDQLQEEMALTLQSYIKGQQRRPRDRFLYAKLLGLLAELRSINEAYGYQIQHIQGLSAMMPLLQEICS
Thyrotropin receptor (Homo sapiens), sequence (P16473 whole entry, looked up): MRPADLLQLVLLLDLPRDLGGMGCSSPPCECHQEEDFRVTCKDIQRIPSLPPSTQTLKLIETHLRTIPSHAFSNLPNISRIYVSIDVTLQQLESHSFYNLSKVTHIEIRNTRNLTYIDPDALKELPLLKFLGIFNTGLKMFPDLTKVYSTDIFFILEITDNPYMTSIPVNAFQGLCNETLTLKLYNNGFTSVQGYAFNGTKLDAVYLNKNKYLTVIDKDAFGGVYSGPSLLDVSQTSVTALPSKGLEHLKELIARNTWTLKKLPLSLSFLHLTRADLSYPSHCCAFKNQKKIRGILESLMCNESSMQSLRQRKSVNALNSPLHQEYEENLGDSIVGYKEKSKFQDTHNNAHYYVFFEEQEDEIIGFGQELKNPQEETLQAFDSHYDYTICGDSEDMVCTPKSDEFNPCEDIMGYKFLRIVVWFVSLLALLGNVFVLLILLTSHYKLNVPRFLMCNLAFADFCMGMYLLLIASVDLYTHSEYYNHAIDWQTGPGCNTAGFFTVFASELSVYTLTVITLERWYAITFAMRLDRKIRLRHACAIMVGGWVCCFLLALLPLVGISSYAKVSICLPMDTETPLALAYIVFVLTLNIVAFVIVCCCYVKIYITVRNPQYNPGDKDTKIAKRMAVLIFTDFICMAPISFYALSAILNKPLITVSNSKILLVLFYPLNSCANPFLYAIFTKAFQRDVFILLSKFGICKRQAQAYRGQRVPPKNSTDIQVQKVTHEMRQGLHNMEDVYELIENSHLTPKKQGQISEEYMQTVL

Structure (SMILES) | Potency [1] | Potency [2] | Potency [3] | Potency [4] | Potency [5] | Potency [6] | Potency [7] | Potency [8] | Potency [9] | Potency [10] | Potency [11] | Potency [12] | Potency [13] | Potency [14] | activation [8] | activation [9]
CCOP(=S)(OCC)SCCS(=O)(=O)CC | inactive | inactive | inactive | inactive | inactive | inactive |  |  |  |  |  |  |  |  |  | 
N#CCCC(Br)(C#N)CBr (centres undefined) | 38.9 µM (active) | 68.6 µM (active) | 35.6 µM (active) | 61.1 µM (active) |  | inactive | 68.6 µM (active) | inactive | 4.86 µM (active) |  |  |  |  |  |  | 
CCCCCCCCCCCCCC[P+](CCCCCC)(CCCCCC)CCCCCC (tested in a mixture with another compound) | 9.77 µM (active) | 27.3 µM (active) |  | 17.2 µM (active) | 24.3 µM (active) |  |  |  |  | 24.3 µM (active) | 17.2 µM (active) |  |  |  |  | 
c1ccc(Nc2ccc3ccccc3c2)cc1 | 43.4 µM (active) |  | 22.3 µM (active) and 31.7 µM (active) | inactive | inactive | 27.1 µM (active) and 30.6 µM (active) | inactive | 30.5 µM (active) and 48.6 µM (active) | 48.3 µM (active) | inactive | inactive | inactive | 3.05 µM (active) and 8.63 µM (active) | inactive |  | 
CN(C)C(=S)[S-].CN(C)C(=S)[S-].[Cu+2] | 0.844 µM (active) | 16.7 µM (active) |  | 1.49 µM (active) | 0.938 µM (active) |  |  |  |  | 1.18 µM (active) | 3.73 µM (active) |  |  |  |  | 
ClC1=C(Cl)[C@]2(Cl)[C@H]3[C@H]([C@H]4C=C[C@H]3C4)[C@@]1(Cl)C2(Cl)Cl | inactive | inactive | inactive | inactive | inactive |  | inactive | 13.7 µM (active) | 9.69 µM (active) |  | inactive |  |  |  |  | 
CCCCCCCCCCBr | inactive | inactive | inactive | inactive | inactive | inactive |  |  |  | inactive | inactive |  |  | inactive |  | 
C1CCC2CCCCC2C1 (centres undefined) | inactive | inactive | inactive | inactive | inactive | inactive | inactive | inactive |  | inactive |  |  |  | inactive |  | 
COc1ccc([N+](=O)[O-])cc1O | inactive | inactive | inactive | inactive | inactive |  |  |  | inactive | inactive | inactive |  |  |  |  | 
CCSC(C)CC1CC(=O)C(/C(CC)=N/OC/C=C/Cl)=C(O)C1 (centres undefined) | inactive | inactive | inactive | inactive | inactive | inactive |  |  | inactive | inactive | inactive |  |  | 2.11 µM (active) |  | 
COc1cc(C=O)cc2c1[C@H](COC(N)=O)[C@]1(OC(C)=O)ON2C[C@H]2[C@@H]1N2C(C)=O | inactive | inactive | inactive | 0.433 µM (active) | inactive | inactive | 0.0486 µM (active) | inactive | inactive |  |  |  |  | 1.93 µM (active) |  | 
Cc1cc(C)c(C2=C(OC(=O)CC(C)(C)C)C3(CCCC3)OC2=O)c(C)c1 | inactive | inactive |  | inactive | inactive | inactive | inactive | inactive |  | inactive |  |  |  | inactive |  | 
Clc1ccc(COC(Cn2ccnc2)c2ccc(Cl)cc2Cl)cc1 (centres undefined) | 32.3 µM (active) and 38.7 µM (active) |  | inactive | 40.4 µM (active) and 43.1 µM (active) and 26.6 µM (active) | 50.8 µM (active) and 54.3 µM (active) |  | 54.3 µM (active) and 29.8 µM (active) | inactive | inactive | 45.3 µM (active) and 48.4 µM (active) and 26.6 µM (active) | 45.3 µM (active) and 54.3 µM (active) | 50.8 µM (active) and 48.4 µM (active) and inactive |  |  |  | 
C[CH2][Hg][N]1C(=O)C2C(C1=O)C1(Cl)C(Cl)=C(Cl)C2(Cl)C1(Cl)Cl (centres undefined) | 4.14 µM (active) |  | 5.35 µM (active) | 13 µM (active) | 13 µM (active) |  | 11.6 µM (active) |  |  | 13 µM (active) | 14.6 µM (active) | 11.6 µM (active) |  |  | -23.5% [at 19 µM] (inactive) | -16.4% [at 19 µM] (inactive)
CCCCCCCCCCCCCCCC[n+]1ccccc1 | 17.1 µM (active) [middle of 4 runs] | 63.9 µM (active) and 54.5 µM (active) and 53.7 µM (active) | inactive | 32 µM (active) and 15.4 µM (active) and 19.1 µM (active) | 53.7 µM (active) [middle of 4 runs] |  |  |  |  | 32 µM (active) [middle of 4 runs] |  |  |  |  |  | 
COC(=O)N(C(=O)N1COC2(C(=O)OC)Cc3cc(Cl)ccc3C2=N1)c1ccc(OC(F)(F)F)cc1 (centres undefined) | inactive | inactive | inactive | inactive | inactive | inactive |  |  | inactive |  | inactive |  |  | 23.7 µM (active) |  | 
CC(C)C(=O)Cl | inactive | inactive | inactive | inactive | inactive | inactive |  |  | inactive | inactive | inactive |  |  |  |  | 
COC[C@H](C)N(C(=O)CCl)c1c(C)csc1C | inactive | inactive | inactive | inactive | inactive | inactive |  |  |  | inactive |  |  |  | inactive |  | 
CC(=O)[O-].CC(=O)[O-].[Hg+2] | 2.75 µM (active) | 4.33 µM (active) |  | 4.86 µM (active) | 2.73 µM (active) |  |  |  |  | 3.86 µM (active) | 7.7 µM (active) |  |  |  |  | 
CCCCCCCCCC[N+](C)(C)CCCCCCCCCC | 15.5 µM (active) | 61.1 µM (active) | inactive | 24.3 µM (active) | 27.3 µM (active) |  | 27.3 µM (active) | inactive | inactive | 43.3 µM (active) |  |  |  |  |  | 
CCN(CC)C(=S)[S-].CCN(CC)C(=S)[S-].[Zn+2] | 1.72 µM (active) | 30.4 µM (active) | 35.3 µM (active) | 1.36 µM (active) | 2.41 µM (active) |  |  |  | inactive | 3.41 µM (active) | 3.04 µM (active) |  |  |  |  | 
